Rows were chosen to be rich in hits. Some 9.5% of all compounds tested hit in one or more screens of this group.
Tau fibril ThT: blocks human tau fibril formation measured by thioflavin T. P10636. recombinant tau K18 P301L, heparin-induced fibrillization, ThT fluorescence. Potency, µM (top dose mostly 57.4 µM), actives largely listed as inhibitors. actives 2.1% (n = 270,000); also: nearly all actives have a fitted effect of over 55% in size
Target sequence (P10636 561-689 P618L limits assumed): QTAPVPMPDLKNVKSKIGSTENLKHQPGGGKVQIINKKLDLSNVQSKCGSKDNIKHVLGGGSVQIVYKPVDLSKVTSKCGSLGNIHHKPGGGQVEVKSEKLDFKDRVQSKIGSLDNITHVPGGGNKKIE
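Fibril formation assay: tau K18 P301L at 15 uM with trace Alexa 594 label, heparin inducer 20 uM, pH 7 sodium acetate buffer, 37 C for 6 hr; endpoint ThT signal.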
HPGD inh: blocks human HPGD enzyme activity; actives 4.3% (n = 150,000); purified HPGD, NADH fluorescence kinetic, PGE2 substrate; P15428; Potency, µM, hits mostly inhibitors; AID 894; active = well fitted inhibition curve with a large enough effect, not every such curve was filed as active; inconclusive = small, poorly fitted or top-dose-only effect, or another doubt; inactive = no such curve, though single readings can be large or run the other way
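20 nM HPGD preincubated 15 min at room temperature with compound in 50 mM Tris-HCl pH 8, 0.01% Tween 20. Started with 1 mM NAD+ and 30 uM prostaglandin E2; NADH fluorescence (360/450 nm) read 5 times over 30-s intervals, last minus first.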
Tau fluor counter: counter-screen for tau fibril formation inhibitors; tau K18 P301L Alexa594 fluorescence, heparin fibrillization; actives 0.93% (n = 280,000); Potency, µM (titrated, usually from 57.7 µM); AID 1463; also: nearly all actives have a fitted effect of over 55% in size
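Human tau K18 P301L (15 uM unlabeled, 0.24 uM Alexa 594-labeled) in 100 mM sodium acetate pH 7 with 20 uM heparin, 6 hr at 37 C. ThT 30 uM added, 1 hr ambient; Alexa 594 FP and total fluorescence read at 555/632 nm.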
ALDH1A1 inh: inhibitors of human aldehyde dehydrogenase 1A1; P00352; Purified ALDH1A1, NADH fluorescence, propionaldehyde substrate; Potency, µM (top dose mostly 75.3 µM), hits mostly inhibitors; actives 7.3% (n = 220,000); active = well fitted inhibition curve with a large enough effect, not every such curve was filed as active; inconclusive = small, poorly fitted or top-dose-only effect, or another doubt; inactive = no such curve, though single readings can be large or run the other way
Target sequence (P00352 whole entry, looked up): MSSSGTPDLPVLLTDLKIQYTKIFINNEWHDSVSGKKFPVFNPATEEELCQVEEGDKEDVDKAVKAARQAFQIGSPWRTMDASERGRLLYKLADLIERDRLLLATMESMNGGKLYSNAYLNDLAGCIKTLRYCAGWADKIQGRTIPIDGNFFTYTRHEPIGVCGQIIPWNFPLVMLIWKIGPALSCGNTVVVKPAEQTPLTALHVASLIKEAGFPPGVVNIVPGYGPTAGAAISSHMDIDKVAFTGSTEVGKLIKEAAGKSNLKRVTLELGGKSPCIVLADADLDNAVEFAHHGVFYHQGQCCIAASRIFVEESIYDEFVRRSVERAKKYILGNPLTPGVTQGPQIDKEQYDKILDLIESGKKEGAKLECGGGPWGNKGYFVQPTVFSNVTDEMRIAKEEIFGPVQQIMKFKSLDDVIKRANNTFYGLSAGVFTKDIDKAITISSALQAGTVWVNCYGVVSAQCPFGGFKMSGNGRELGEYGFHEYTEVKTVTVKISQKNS
NPSR antagonist: neuropeptide S receptor (human) antagonism, cAMP; Q6W5P4; CHO-NPSR cells, cAMP TR-FRET, antagonist mode; Potency, µM (series often up to 38.3 µM), usual class: inhibitors; actives 1% (n = 220,000); AID 1461; also: nearly all actives have a fitted effect of over 50% in size
Tau FP inhib: blocks human tau fibril formation measured by polarization | K18 P301L tau heparin fibrillization, Alexa594 FP, 6 h | Potency, µM (top dose mostly 57.7 µM), actives largely listed as inhibitors | actives 0.39% (n = 280,000); also: nearly all actives have a fitted effect of over 55% in size
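Steps: dispense K18 P301L tau (15 uM plus 0.24 uM Alexa 594 tracer, final) in pH 7 sodium acetate; add compound; add heparin (20 uM final); incubate 6 hr, 37 C; add ThT (30 uM final); after 1 hr ambient, read FP.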
Hits are given with their value; 0 = inactive; ? = inconclusive; - = not tested or not shown; [ ] = another dose, or the depositor's remark. Unless noted, calls follow the shape of the dose curve; as a rule, active = well fitted curve in the direction sought with a large enough effect; inconclusive = small, poorly fitted or top-dose-only effect, or another doubt; inactive = no such curve, though single readings can be large; an effect the other way counts as inactive or inconclusive.

SMILES	Tau fibril ThT	HPGD inh	Tau fluor counter	ALDH1A1 inh	NPSR antagonist	Tau FP inhib
CCCCN1CCC[C@@H]1CNC(=O)c1cc(C#N)c2ccccc2c1OC	0	0	0	?	-	0
Cc1ccc(NC(=O)c2c(C)nn(-c3ccccc3)c2Cl)cc1	0	14.1µM	0	0	0	0
O=C(N/N=C\c1ccc(-c2ccccc2[N+](=O)[O-])o1)C1COc2cc3ccccc3cc2O1 (stereo not given)	11µM	0	?	0	0	?
COc1ccc(Nc2nnc(SC(C(=O)Nc3ccc(OC)c(Cl)c3)c3ccccc3)s2)cc1 (stereo not given)	0	0	7.1µM[quencher]	?	0	0
O=C(OCc1cc2ccccc2[nH]c1=O)C1CCCCC1	0	-	0	20µM	0	0
Cc1cccc(N(CC(=O)NCCSCc2ccc(Cl)cc2)S(C)(=O)=O)c1C	0	-	0	-	-	0
CCOC(=O)c1cccc(NC(=O)CSc2cc(=O)n(C)c3ccccc23)c1	0	-	?	-	-	?
O=C(CSc1ccccn1)Nc1ccc2c(c1)oc1ccccc12	0	25µM	?	0	0	?
OC[C@@H]1[C@@H](c2ccc(F)cc2)C(c2ccccc2)=NN1c1ccccc1	?	?	16µM[quencher]	?	-	0
O=C(CSc1nc(O)cc(=O)n1-c1ccccc1)NC1CCCCC1	0	0	0	25.1µM	0	0
COCCOC(=O)c1c(C)oc2ccc(NS(=O)(=O)c3ccccc3)cc12	0	0	0	20µM	0	0
CCOC(=O)c1cnc(-c2ccccc2)nc1Oc1ccc(OC)cc1	0	-	0	11µM	0	0
CCC(C)c1ccc(NC(=S)NCc2cccnc2)cc1 (stereo not given)	0	?	0	16µM	0	0
CC(=O)/C(N=Nc1c(C)n(C)n(-c2ccccc2)c1=O)=C(\C)O	0	-	0	0	0	0
COc1ccccc1Nc1nn2c(=O)c3ccc(C(=O)NCCc4ccccc4)cc3nc2s1	0	-	0	-	-	0
CN(c1ccccc1)S(=O)(=O)c1ccc(C(=O)N2CCc3ccccc3C2)cc1	0	-	0	?	0	0
CCC(=O)N1CCc2cc(S(=O)(=O)NC(CC(C)C)C(=O)NCc3cccc(OC)c3)ccc21 (stereo not given)	0	-	0	-	-	0
COc1ccc(Nc2nc(-c3ccc4c(c3)NC(=O)CO4)cs2)cc1	7.9µM	-	13µM[quencher]	?	0	0
NC1=C(c2ccc(F)cc2)C(=O)CS1	0	6.31µM	0	20µM	0	0
COc1ccc(-c2nnc3sc(-c4ccco4)nn23)cc1OC	0	?	0	?	?	0
Cc1ccc(C)c(-n2nnnc2SCC(=O)Nc2cccc(-c3nnc4n3CCCCC4)c2)c1	0	0	0	7.1µM	?	0
COc1ccc2nc(SCC(=O)N3CCCCC3)c(C#N)cc2c1	0	-	0[2.34 µM]	?	0	0
c1coc(-c2nnc3sc(-c4cccs4)nn23)c1	0	0	0	20µM	0	0
COc1ccc(CN(Cc2ccco2)C(=O)c2ccccc2F)cc1	0	-	0	-	-	0
Clc1nc(-c2ccccc2)cc(-c2ccccc2)n1	0	?	0	?	0	0
SMILES	Tau fibril ThT	HPGD inh	Tau fluor counter	ALDH1A1 inh	NPSR antagonist	Tau FP inhib
CC1CCN(CC2CCN(C(=O)Nc3ccc(Br)cc3F)CC2)CC1	0	-	0	-	-	0
CC(=O)N1CSCC1C(=O)NNS(=O)(=O)c1cccc(C(F)(F)F)c1 (stereo not given)	0	-	0	-	0[7.67 µM]	0
Cc1ccccc1C(=O)N1CCN(c2ccc(NC(=O)c3ccc4c(c3)OCO4)cc2)CC1	13µM	-	?	?	0	0
N#Cc1cccc(NC(=O)N2CC3(CCN(C(=O)c4cnccn4)CC3)C2)c1	-	0	-	0	-	-
COCCNC(=O)NC(=O)CSc1nc(C)c(C)c(C)n1	0	-	0	0	0	0
COc1ccc(OC)c(NC(=S)N(CCc2c(C)[nH]c3ccc(C)cc23)Cc2cccs2)c1	0	0	8.9µM[quencher]	?	0	0
CC(Oc1ccccc1Cl)C(=O)N1CCOCC1 (stereo not given)	0	28µM	0	?	0	0
COCC(=O)Nc1ccc(C)c(Cl)c1	0	14µM	0	0	0	0
COc1ccc(NC(=O)c2cc3c([nH]c2=O)CC(c2ccccc2)CC3=O)cc1 (stereo not given)	0	-	0	-	-	0
CC1CCN(C(=O)CSc2nnc(CN3CCOCC3)n2-c2ccccc2)CC1	0	0	0	1.26µM	0	0
O=C1C=C(Nc2ccc(O)cc2)C(=O)c2ccccc21	13µM	-	16µM[quencher]	0	0	?
CNCC(O)c1cccc(O)c1 (stereo not given)	0	0	0	0	-	0
COc1ccc(CCSc2nnc(C3CCCCC3)n2N)cc1	?	20µM	0	0	0	0
CC12CN(Cc3ccccc3)CC(C)(CN(Cc3ccccc3)C1)C2=O	0	-	0	0	0	0
CCCN(CCC)CCNC(=O)c1sc2nc3n(c(=O)c2c1C)CCCCC3	0	-	0	-	-	0
Cn1c(=O)c(=O)n(C)c2cc(S(=O)(=O)Nc3ccc4c(c3)OCCO4)ccc21	0	25.1µM	0	0	0	0
CC1CN(S(=O)(=O)c2ccc(C(=O)Nc3nnc(-c4ccco4)o3)cc2)CC(C)O1 (stereo not given)	0	-	0	0	0	0
CCN(CC)c1ccc(NC(=O)C(C)C)cc1	0	0	0	0	0	0
O=C(Nc1nnc(SCc2c(Cl)cccc2Cl)s1)C1CC(=O)N(c2ccc3c(c2)OCCO3)C1 (stereo not given)	0	-	0	3.5µM	0	0
O=S(=O)(Nc1cccc(S(=O)(=O)N2CCOCC2)c1)c1ccc2c(c1)OCCO2	0	-	0	25.1µM	0	0
CCCNS(=O)(=O)c1ccc(OCC(=O)N2CCCC2)cc1	0	-	0	0	0	0
CCCSc1nnc2c(n1)OC(c1cccs1)Nc1ccc(Br)cc1-2 (stereo not given)	0	-	0	-	-	0
CC(Oc1ccccc1)C(=O)Nc1ccc(S(=O)(=O)NCC2CCCO2)cc1 (stereo not given)	0	0	0	0	0	0
O=C(CSc1nnc(CN2CCOCC2)n1-c1ccccc1)N1CCc2ccccc21	0	0	0	7.94µM	0	0
COc1cc(C(Nc2ccccn2)c2ccc3ccc(C)nc3c2O)cc(OC)c1O (stereo not given)	15.8µM	?	?	0	?	?
CCOC(=O)c1c(NC(=O)CSc2nnc(-c3ccco3)o2)sc(C(C)=O)c1C	0	16µM	0	0	0	0
CC(C)Cn1cc(NC(=O)NCc2ccccc2)c2ccccc2c1=O	0	-	0	-	-	0
